Measured values as given in PubChem BioAssay.
The source made the active and inactive calls.

Legend:
[1] = target: Albumin (Bos taurus) (UniProt P02769); test: bovine serum albumin binders on microarray, profiling panel, artefact control for SMM control protein annotation, biochemical, small-molecule microarray, Alexa647 label, 635/667 nm fluorescence (AID 1118); conditions: BSA-A647 binding, fluorescence 635 nm, higher = more signal;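 further: score merges 667 nm emission intensity and signal-to-noise per printed compound spot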
[2] = small-molecule microarray binders of probe aXIP, primary screen, biochemical, NeuroSMM set, 635/667 nm fluorescence (AID 1119); conditions: higher = more signal, called active from +8 up or from −8 down;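 further: probe is the protein aXip251-270 applied at 1 µg/mL to compound-printed slides; binding of probe to printed compounds measured as 667 nm fluorescence plus signal to noise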
[3] = small-molecule binders of probe aNOTCH3, primary screen, biochemical, small-molecule microarray, 635/667 nm fluorescence (AID 1120); conditions: higher = more signal;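 further: probe is a biotin-tagged antibody raised against NOTCH3 rather than NOTCH3 protein; score merges spot fluorescence near 667 nm with spot signal to noise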
[4] = small-molecule binders of probe aNOTCH2, primary screen, biochemical, small-molecule microarray, 635/667 nm fluorescence (AID 1121); conditions: higher = more signal;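 further: score merges feature fluorescence read at 667 nm with its signal to noise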
[5] = target: Carbonic anhydrase 2 (Homo sapiens) (UniProt P00918); test: CAII small-molecule binders, profiling panel, biochemical, small-molecule microarray, Alexa647-labelled CAII (AID 1122); conditions: CAII-A647 binding fluorescence, higher = more signal
[6] = COS7 lysate on small-molecule microarray, probe aHis, 635 nm (AID 1123); conditions: COS7 cell lysate, fluorescence, higher = more signal;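 further: z-score combines 667nm fluorescence intensity with signal-to-noise per printed compound spot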
[7] = compound binding in COS7 lysate, probe aLAP1, primary screen, cell lysate, small-molecule microarray (AID 1124); conditions: probe aLAP1, fluorescence, higher = more signal;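 further: lysate comes from COS7 cells expressing LAP1 and is applied at 0.3 µg/mL; score merges spot fluorescence near 667 nm with signal-to-noise over triplicate slides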
[8] = tested on: Sam68 (KHDRBS1); test: Sam68 small-molecule binders, primary screen, biochemical, small-molecule microarray, 635 nm fluorescence (AID 1125); conditions: small-molecule microarray binding, higher = more signal;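 further: score merges 667 nm channel intensity with signal to noise over triplicate slides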
[9] = tested on: Chordin-like protein 2 (CHRDL2); test: CHRDL2 small-molecule binders, primary screen, biochemical, small-molecule microarray, 635 nm fluorescence (AID 1126); conditions: small-molecule microarray binding, fluorescence 635 nm; higher = more signal;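 further: printed compound slides probed with Chrdl2 protein at 4 µg/mL for 1 h at 4 C; score merges 667 nm emission intensity with signal to noise over three replicate slides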
[10] = target: Concanavalin-A (Canavalia ensiformis) (UniProt P02866); test: ConA small-molecule binders, primary screen, artefact control for SMM control protein annotation, biochemical, small-molecule microarray, Alexa647 label, 635 nm (AID 1127); conditions: ConA-A647 binding fluorescence, higher = more signal;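 further: z combines 667 nm emission intensity with signal-to-noise across three replicate slides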
[11] = anti-His antibody binders, primary screen, artefact control for SMM control protein annotation, biochemical, small-molecule microarray, 635 nm fluorescence (AID 1128); conditions: anti-His Alexa647 antibody binding, higher = more signal;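 further: score merges feature fluorescence with signal-to-noise for each printed compound spot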
[12] = tested on: Human papillomavirus type 1a E7 protein (residues 1-88); test: HPV1a E7 small-molecule binders, primary screen, biochemical, small-molecule microarray, residues 1-88, 635 nm (AID 1129); conditions: small-molecule microarray binding, fluorescence 635 nm; higher = more signal
[13] = target: Focal adhesion kinase 1 (Homo sapiens) (UniProt Q05397); test: small-molecule microarray binders of FAK, primary screen, biochemical, 635/667 nm fluorescence, BSA, DTT (AID 1130); conditions: PTK2 binding, 635 nm fluorescence, higher = more signal;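 further: composite of spot emission at 667 nm and signal to noise over triplicate slides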
[14] = tested on: Fibrinogen (Alexa647-labelled); test: fibrinogen binders on compound microarrays, profiling panel, artefact control for SMM control-protein annotation, biochemical, small-molecule microarray, 635/667 nm fluorescence (AID 1131); conditions: fibrinogen-A647 binding fluorescence, higher = more signal;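 further: z-score merges 667 nm fluorescence with per-spot signal-to-noise over triplicate slides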
[15] = target: Follistatin (Homo sapiens) (UniProt P19883); test: follistatin binders on small-molecule microarrays, primary screen, biochemical, small-molecule microarray, 635/667 nm fluorescence (AID 1132); conditions: FST binding, 635 nm fluorescence, higher = more signal
[16] = target: Fibroblast growth factor 2 (Homo sapiens) (UniProt P09038); test: FGF2 binders on small-molecule microarrays, primary screen, biochemical, small-molecule microarray, 635/667 nm fluorescence (AID 1133); conditions: small-molecule microarray binding, FGF2, fluorescence 635/667; higher = more signal
[17] = mitochondrial membrane potential change in A549 cells, profiling panel, cell-based, JC-1 fluorescence, basal, 24 h, 100 nL (AID 1138); conditions: higher = more signal;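 further: A549 lung adenocarcinoma cells under basal conditions with no added stimulus; test concentration not given here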
[18] = tested on: Lefty1; test: Lefty1 binders on small-molecule microarrays, primary screen, biochemical, small-molecule microarray, 635/667 nm fluorescence (AID 1139); conditions: small-molecule microarray binding, fluorescence 635/667; higher = more signal
[19] = tested on: wheat germ agglutinin (Triticum aestivum), Alexa647-labelled; test: wheat germ agglutinin binders on compound microarrays, profiling panel, artefact control for SMM control-protein annotation, biochemical, small-molecule microarray, 635/667 nm fluorescence (AID 1140); conditions: WGA-A647 binding, 635 nm fluorescence, higher = more signal;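 further: score merges 667 nm feature emission with signal to noise over triplicate slides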
[20] = target: Luciferin 4-monooxygenase (Photinus pyralis) (UniProt P08659); test: firefly luciferase enzyme inhibitors, primary screen, biochemical, luminescence, purified enzyme, 2006 set (AID 1141); conditions: SteadyGlo luminescence, 30 min, higher = more signal, called active from +8 up or from −8 down;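 further: cell-free assay with purified firefly luciferase at 100 ng per well in PBS; test concentration not given here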
Sequence of Luciferin 4-monooxygenase (Photinus pyralis) (P08659 whole entry, looked up): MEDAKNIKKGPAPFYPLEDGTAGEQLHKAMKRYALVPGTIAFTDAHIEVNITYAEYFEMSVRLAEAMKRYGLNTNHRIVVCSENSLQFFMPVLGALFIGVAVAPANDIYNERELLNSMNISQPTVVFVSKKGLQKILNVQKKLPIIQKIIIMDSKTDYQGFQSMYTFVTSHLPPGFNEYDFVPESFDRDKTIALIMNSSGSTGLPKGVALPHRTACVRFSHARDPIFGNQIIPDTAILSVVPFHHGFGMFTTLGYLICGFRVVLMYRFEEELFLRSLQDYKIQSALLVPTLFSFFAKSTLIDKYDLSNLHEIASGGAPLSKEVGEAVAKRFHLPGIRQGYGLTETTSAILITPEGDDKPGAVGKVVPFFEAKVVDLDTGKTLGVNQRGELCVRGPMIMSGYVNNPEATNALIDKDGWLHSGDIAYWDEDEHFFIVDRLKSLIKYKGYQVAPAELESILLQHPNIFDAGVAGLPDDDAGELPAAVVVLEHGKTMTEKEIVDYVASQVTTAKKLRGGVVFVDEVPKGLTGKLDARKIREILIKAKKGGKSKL

Sequence of Albumin (Bos taurus) (P02769 whole entry, looked up): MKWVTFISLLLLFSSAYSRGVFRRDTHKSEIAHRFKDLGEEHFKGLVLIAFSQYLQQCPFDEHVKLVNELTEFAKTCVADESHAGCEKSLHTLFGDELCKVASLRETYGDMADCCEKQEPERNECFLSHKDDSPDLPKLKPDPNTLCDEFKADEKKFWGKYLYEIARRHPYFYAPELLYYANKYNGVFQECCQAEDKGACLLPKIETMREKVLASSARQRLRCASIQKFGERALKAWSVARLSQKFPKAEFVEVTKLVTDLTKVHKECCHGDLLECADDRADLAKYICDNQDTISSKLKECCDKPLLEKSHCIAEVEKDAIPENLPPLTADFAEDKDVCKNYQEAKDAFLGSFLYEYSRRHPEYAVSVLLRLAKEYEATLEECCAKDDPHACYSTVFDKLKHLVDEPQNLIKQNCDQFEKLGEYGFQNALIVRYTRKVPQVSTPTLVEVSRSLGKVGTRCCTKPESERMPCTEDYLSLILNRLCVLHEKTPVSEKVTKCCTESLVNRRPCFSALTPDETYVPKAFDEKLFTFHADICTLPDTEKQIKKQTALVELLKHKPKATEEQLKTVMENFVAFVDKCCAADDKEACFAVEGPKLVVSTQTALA
Sequence of Follistatin (Homo sapiens) (P19883 whole entry, looked up): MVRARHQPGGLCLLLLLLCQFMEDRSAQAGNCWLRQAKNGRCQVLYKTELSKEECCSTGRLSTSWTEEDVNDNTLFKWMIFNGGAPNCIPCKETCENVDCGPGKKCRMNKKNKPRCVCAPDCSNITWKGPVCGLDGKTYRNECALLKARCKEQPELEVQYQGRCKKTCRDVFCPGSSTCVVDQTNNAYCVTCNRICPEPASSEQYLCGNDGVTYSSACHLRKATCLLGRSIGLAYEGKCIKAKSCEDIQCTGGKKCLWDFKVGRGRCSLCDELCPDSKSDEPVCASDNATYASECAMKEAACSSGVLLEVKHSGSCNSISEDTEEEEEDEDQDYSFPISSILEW
Sequence of Fibroblast growth factor 2 (Homo sapiens) (P09038 whole entry, looked up): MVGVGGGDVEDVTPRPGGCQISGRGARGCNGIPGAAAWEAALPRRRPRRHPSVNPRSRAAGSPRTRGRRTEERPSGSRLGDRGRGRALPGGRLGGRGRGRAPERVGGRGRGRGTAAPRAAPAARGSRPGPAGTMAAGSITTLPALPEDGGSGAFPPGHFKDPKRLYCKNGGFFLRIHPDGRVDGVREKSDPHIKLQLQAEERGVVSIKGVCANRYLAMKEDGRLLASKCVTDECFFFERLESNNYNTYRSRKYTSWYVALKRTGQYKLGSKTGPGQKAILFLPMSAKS
Sequence of Focal adhesion kinase 1 (Homo sapiens) (Q05397 whole entry, looked up): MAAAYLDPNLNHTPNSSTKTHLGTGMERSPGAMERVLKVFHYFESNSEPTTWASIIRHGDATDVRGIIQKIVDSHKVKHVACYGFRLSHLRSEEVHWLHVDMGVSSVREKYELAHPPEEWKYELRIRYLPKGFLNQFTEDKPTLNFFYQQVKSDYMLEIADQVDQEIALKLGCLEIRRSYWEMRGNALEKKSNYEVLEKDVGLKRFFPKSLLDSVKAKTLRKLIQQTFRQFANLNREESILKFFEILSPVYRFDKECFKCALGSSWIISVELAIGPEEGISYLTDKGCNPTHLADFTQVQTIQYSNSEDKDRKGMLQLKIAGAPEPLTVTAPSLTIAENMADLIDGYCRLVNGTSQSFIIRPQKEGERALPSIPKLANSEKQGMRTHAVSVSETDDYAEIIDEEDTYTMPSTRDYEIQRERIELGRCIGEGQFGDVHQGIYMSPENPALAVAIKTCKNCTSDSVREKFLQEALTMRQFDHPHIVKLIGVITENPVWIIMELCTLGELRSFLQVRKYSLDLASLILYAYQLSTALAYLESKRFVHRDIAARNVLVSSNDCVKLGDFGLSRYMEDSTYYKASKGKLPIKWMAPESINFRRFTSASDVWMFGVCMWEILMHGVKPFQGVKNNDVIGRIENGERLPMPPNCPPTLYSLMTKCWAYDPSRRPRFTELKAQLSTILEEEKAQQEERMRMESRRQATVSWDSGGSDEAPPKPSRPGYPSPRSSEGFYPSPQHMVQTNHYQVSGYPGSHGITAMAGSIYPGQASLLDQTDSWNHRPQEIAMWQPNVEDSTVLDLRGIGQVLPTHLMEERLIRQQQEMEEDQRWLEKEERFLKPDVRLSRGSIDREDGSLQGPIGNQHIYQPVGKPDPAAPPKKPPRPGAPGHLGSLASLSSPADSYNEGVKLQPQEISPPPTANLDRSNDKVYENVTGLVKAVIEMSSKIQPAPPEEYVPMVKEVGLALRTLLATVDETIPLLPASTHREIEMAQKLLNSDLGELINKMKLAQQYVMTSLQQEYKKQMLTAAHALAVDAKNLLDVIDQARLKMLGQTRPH
Sequence of Concanavalin-A (Canavalia ensiformis) (P02866 whole entry, looked up): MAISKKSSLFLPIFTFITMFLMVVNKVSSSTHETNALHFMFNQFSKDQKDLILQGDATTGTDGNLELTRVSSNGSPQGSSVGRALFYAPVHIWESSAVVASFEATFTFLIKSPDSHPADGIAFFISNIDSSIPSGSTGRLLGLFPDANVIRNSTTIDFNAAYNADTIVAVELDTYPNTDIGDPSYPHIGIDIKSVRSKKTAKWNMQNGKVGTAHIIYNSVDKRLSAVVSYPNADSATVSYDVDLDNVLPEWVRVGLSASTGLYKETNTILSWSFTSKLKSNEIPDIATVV

Compound	composite z-score [1]	composite Z-score [2]	composite z-score [3]	composite z-score [4]	composite z-score [5]	composite z-score [6]	composite z-score [7]	composite z-score [8]	composite z-score [9]	composite z-score [10]	composite z-score [11]	composite z-score [12]	composite z-score [13]	composite z-score [14]	composite z-score [15]	composite z-score [16]	z-score [17]	composite z-score [18]	composite z-score [19]	z-score [20]
O=C1C2C=CC(C(O)c3ccco3)N(Nc3ccccc3F)C2C(=O)N1c1ccccc1 (stereo not given)	0.963	1.49 (inactive)	0.101	-0.104	-0.0101	1.85	0.433	0.309	-0.238	0.403	0.0678	0.512	0.705	0.791	0.235	-0.327	-0.537	-0.531	0.826	-0.0425 (inactive)
CCOC(=O)[C@@H]1CCCCN1C(=O)C(=O)OC	0.145	-0.587 (inactive)	-0.0431	-0.274	-0.177	0.226	0.193	0.322	-0.0507	0.131	0.234	0.504	0.1	-0.23	0.479	0.894	-0.309	1.29	-0.48	0.0296 (inactive)
Cn1cccc1C(O)C1C=CC2C(=O)N(c3ccccc3)C(=O)C2N1Nc1ccccc1 (stereo not given)	0.857	0.581 (inactive)	0.346	0.2	0.805	2.37	0.461	1.3	0.352	1.19	0.933	1.23	0.848	0.954	1.29	0.984	0.569	0.475	0.557	-0.589 (inactive)
CC(=O)N1CC2(CC2)CC1c1ccccc1 (stereo not given)	0.336	0.204 (inactive)	0.77	0.172	0.671	1.88	0.562	0.913	0.0586	-0.0459	0.712	0.678	0.277	0.59	-0.0582	1.6	0.033	-0.46	0.251	2.49 (inactive)
CCCCC(CC)C(O)C1C=CC2C(=O)N(C)C(=O)C2N1Nc1ccccc1 (stereo not given)	0.928	0.576 (inactive)	0.0934	-0.0804	0.655	1.99	0.245	1.31	-0.113	0.586	1.51	1.21	0.592	0.852	0.22	-0.364	0.665	-0.118	0.795	0.546 (inactive)
CCCC#C[Si](O[C@H](CC)c1cn([C@H](C)c2ccccc2)nn1)(C(C)C)C(C)C	0.468	0.381 (inactive)	-0.112	-0.0317	0.26	0.47	-0.0249	0.702	0.169	0.488	0.439	0.625	0.986	0.856	0.297	0.484	1.04	0.23	0.06	-1.08 (inactive)
COCCOC(=O)N1C(=O)[C@@]2(c3cc(C#CCC(C(=O)OC)C(=O)OC)ccc31)[C@H](c1ccc(OCCO)cc1)N1[C@H](c3ccccc3)[C@H](c3ccccc3)OC(=O)[C@H]1[C@@H]2C(=O)N1CCc2cc(OC)c(OC)cc2C1	0.688	-0.388 (inactive)	0.0351	-0.106	0.256	1.48	-0.0051	1.06	0.378	1.11	1.75	1.22	0.919	0.889	1.37	1.5	-0.942	1.4	1.08	-0.411 (inactive)
CCCCCCc1nc(Cc2cc(OC)c(OC)c(OC)c2)cc2c1[Si](C(C)C)(C(C)C)OC2	-0.526	0.0886 (inactive)	-0.0395	-0.153	-0.0134	0.157	-0.0343	0.239	0.472	0.524	-0.215	-0.517	-0.191	-0.0217	0.422	0.521	0.185	0.566	-0.0555	0.809 (inactive)
CC[C@@H]1O[Si](C(C)C)(C(C)C)c2c1cc(-c1cc(C)c(OC)c(C)c1)nc2-c1ccc(Oc2ccccc2)cc1	-0.145	-0.837 (inactive)	-0.0967	-0.141	-0.272	0.133	-0.006	-0.807	-0.77	-0.0734	-0.23	-0.772	-0.29	-1.22	-0.261	-0.315	-0.413	0.287	0.1	1.09 (inactive)
CN1C(=O)C2C=CC(C(O)c3cccn3C)N(Nc3ccc([N+](=O)[O-])cc3[N+](=O)[O-])C2C1=O (stereo not given)	0.38	-0.398 (inactive)	0.0681	0.476	0.848	0.856	0.376	-0.0879	-0.248	-0.0516	0.421	0.414	0.0533	-0.232	-0.201	0.275	0.0408	-0.583	0.408	0.679 (inactive)
COC(=O)C/C=C/C[C@]1(O)C(=O)N(C)c2ccccc21	-0.475	-0.571 (inactive)	0.212	-0.099	0.273	0.401	0.111	0.241	0.934	-0.556	-0.0221	0.243	1.03	-0.0833	0.721	0.561	1.03	1.17	0.0278	-1.63 (inactive)
